This is a sample that favours compounds with a hit; in the whole collection about 4.6% have one here.
TRHR enhancer = qHTS for Small Molecule Agonists and Allosteric Enhancers of Human TRH Receptor: Primary Screen for Enhancers; TRHR cells, fluo-8 calcium fluorescence, EC20 TRH enhancement; enhancement, % at 2 µM; Thyrotropin-releasing hormone receptor (Homo sapiens), P34981; AID 493056, 2011; 360,000 tested, 0.66% active; in the data active = enhancement above about 30%; also: 0% is about no effect
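Enhancer read-out: after compound pinning and an initial kinetic agonist-mode read, an EC20 of TRH (10 nM final) was injected and fluo-8 calcium signal (Ex 480/Em 530) followed at 1 s/cycle for 100 cycles in TRHR-expressing cells.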
D1 PAM = Potentiators of Human D1 Dopamine Receptor: qHTS; HEK293 TREx D1 cells, calcium flux, dopamine EC20 potentiation; potentiation, % at 10 µM; 360,000 tested, 0.036% active; AID 504651, 2011; in the data active = potentiation above about 30%; also: 0% is about no effect
Target sequence (P21728 whole entry, looked up): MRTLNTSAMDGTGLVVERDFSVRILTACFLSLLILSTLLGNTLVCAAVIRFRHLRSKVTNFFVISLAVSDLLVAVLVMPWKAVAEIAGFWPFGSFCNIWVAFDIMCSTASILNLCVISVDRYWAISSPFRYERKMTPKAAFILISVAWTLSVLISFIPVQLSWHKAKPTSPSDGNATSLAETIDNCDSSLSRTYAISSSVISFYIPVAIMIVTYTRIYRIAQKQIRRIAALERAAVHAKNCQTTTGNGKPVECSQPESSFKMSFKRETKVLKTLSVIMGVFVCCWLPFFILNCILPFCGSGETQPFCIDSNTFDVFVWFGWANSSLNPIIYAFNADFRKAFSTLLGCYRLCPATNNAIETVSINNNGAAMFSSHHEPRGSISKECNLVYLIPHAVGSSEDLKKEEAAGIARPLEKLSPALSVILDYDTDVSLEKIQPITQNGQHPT
D1 antagonist = Antagonist of Human D 1 Dopamine Receptor: qHTS. D(1A) dopamine receptor (Homo sapiens), P21728. HEK293 TREx D1 cells, calcium flux, dopamine EC80; active compounds read low. activity change, negative = inhibition, % at 10 µM. 360,000 tested, 3.2% active. AID 504652, 2011; in the data active = activity change below about -30%; also: % is scaled to controls: 0 for no effect and ±100 for the full control effect
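Using tetracycline-induced force-coupled D1 Hek293 cells and a calcium dye, signals were followed for 180 s after compound, then for 180 s after EC80 dopamine, to detect inhibitors.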
TRHR agonist = qHTS for Small Molecule Agonists and Allosteric Enhancers of Human TRH Receptor: Primary Screen for Agonists | Thyrotropin-releasing hormone receptor (Homo sapiens), P34981 | TRHR cells, calcium flux fluo-8, FDSS agonist mode | activation, % at 2 µM | 360,000 tested, 0.18% active | AID 493084, 2011; also: 0% is about no effect
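TRHR-expressing cells loaded with fluo-8 calcium dye; 23 nL library compound pin-transferred, kinetic FDSS fluorescence (Ex 480/Em 530) recorded about 180 s for agonist-induced calcium release, before a 10 nM TRH EC20 addition for potentiator mode.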
D1 agonist = Allosteric Agonists of the Human D1 Dopamine Receptor: qHTS; D(1A) dopamine receptor (Homo sapiens), P21728; HEK293 T-REx D1 cells, calcium flux, agonist mode; activation, % at 2 µM; 360,000 tested, 1% active; AID 504660, 2011; also: 0% is about no effect
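Inducible HEK293 T-REx D1 cells, force-coupled to calcium signalling, were plated at 4000 cells/well with tetracycline and held overnight at 30 C. After no-wash calcium dye loading, compound-evoked calcium rise over 180 s flagged agonists.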
Numbers without * were called inactive; . = no result shown. Rule as the data show it, unless noted: active = activation above about 30%; inactive = the rest.

SMILES	TRHR enhancer	D1 PAM	D1 antagonist	TRHR agonist	D1 agonist
c1ccc2c(CNc3ccc(CNc4ncn[nH]4)cc3)cccc2c1	-11	-7	-46*	1	11
CCCc1cc(C(=O)Nc2cccc([N+](=O)[O-])c2)cs1	-1	-5	-32*	0	11
COc1ccc(OC)c(-c2cc(C(F)(F)F)c3c(n2)sc2c(O)cc(=O)[nH]c23)c1	-6	-8	10	1	5
CCCN(CCC)C(=O)Cn1c(=O)n(-c2ccc(C)cc2)c(=O)c2ccc(C(=O)NCc3ccccc3Cl)cc21	-13	-1	-66*	0	3
CCOC(=O)c1c(S(=O)(=O)NCC(=O)N(C)Cc2ccccc2)c(C)n(C)c1C	-2	-1	0	0	-1
O=C1CCCC2=C1C(c1ccc(O)c(Br)c1)C1=C(CCCC1=O)N2c1ccccc1	-5	1	-37*	0	9
O=C(CCc1nnc2n(CCc3ccccc3)c(=O)c3ccccc3n12)NCCCN1CCCCC1	-4	-6	-56*	0	0
Cc1ccccc1Nc1sc(C(=O)c2ccc(F)cc2)c(N)c1C(=O)NCCc1ccccc1	-8	6	-2	2	7
Cn1cc(-c2cc3n(n2)CCC(=O)N3CCCC(=O)NCc2ccc(F)cc2)c2ccccc21	-2	-3	-33*	-1	0
COc1cccc(C(=O)NC(C)c2ccc(Br)cc2)c1 (stereo unspecified)	-3	-2	2	0	8
O=C(CCn1c(=O)c2cccn2c2cccnc21)N1CCN(c2ccccc2F)CC1	0	-1	-12	0	1
COc1cc(/C=C2\SC(=S)N(NS(=O)(=O)c3ccc(C)cc3)C2=O)cc(OC)c1OC	-2	0	2	0	-2
COc1ccc(N2CCN(C(=O)NC3CCCCC3)CC2)cc1	0	4	-6	-1	6
CC(C)(C)OC(=O)N1CCC(c2c(C(=O)NCc3ccco3)cnn2-c2ccc(F)cc2)CC1	9	4	7	0	0
Cn1c(=O)c2c(nc(SCc3cccnc3)n2Cc2ccccc2)n(C)c1=O	10	-7	-41*	-1	0
COc1ccccc1NC(=O)c1ccc2oc(=O)c(S(=O)(=O)c3ccccc3)cc2c1	-5	-2	-56*	0	-1
CC1CCN(C(=O)c2cc(S(=O)(=O)N3CCCCC3)c[nH]2)CC1	0	-9	-33*	0	2
Cc1nc(-c2cccc(NC(=O)c3cccc(S(=O)(=O)N4CCCC4)c3)c2)cs1	-1	1	-32*	0	2
Cc1cccc(CC(C)NC(=O)c2cc(COc3ccc(C)c(C)c3)on2)n1 (stereo unspecified)	8	2	-24	-1	2
CCC(Sc1nc2cc(OC)c(OC)cc2c(=O)n1CCc1ccc(Cl)cc1)C(=O)NCCOC (stereo unspecified)	0	-2	-6	0	2
N#CC1=C(N)SC(N)=C(C#N)C1c1ccc(C(F)(F)F)cc1	3	1	-2	2	-1
CCCOC(=O)CCCCCCCCC(O)CN1CCCCC1 (stereo unspecified)	0	-2	-56*	0	54*
CCCCCC/C(=N/O)c1ccccn1	-4	-1	-37*	-1	5
CCOc1ccc2noc3c2c1C(=O)c1ccccc1-3	1	2	-24	46*	98*
Cc1[nH]cc(Br)c(=O)c1Oc1ncc(C(F)(F)F)cc1Cl	-7	-8	-35*	0	2
SMILES	TRHR enhancer	D1 PAM	D1 antagonist	TRHR agonist	D1 agonist
COc1ccc(N(C)S(=O)(=O)c2cccc(C(=O)NCc3ccc(C)cc3)c2)cc1	-20	-5	-32*	0	4
O=C(COC(=O)c1ccc(S(=O)(=O)NCc2ccco2)cc1)c1ccccc1	-1	-6	5	-1	2
COc1ccc(N2C(=O)C(CC(=O)Nc3ccccc3)N(CCC3=CCCCC3)C2=O)cc1 (stereo unspecified)	-4	1	14	1	7
NCCSc1c(-c2ccccc2)[nH]c2ccccc12	0	-3	-37*	-3	11
CC1CCCCN1S(=O)(=O)c1ccc(C(=O)N(CCCN(C)C)c2nc3ccc(Br)cc3s2)cc1 (stereo unspecified)	3	0	-32*	2	30
O=C(CNC(=O)c1ccccc1)N[C@@H](C(=O)Nc1cc(C(F)(F)F)ccc1Cl)c1ccccc1	2	8	-20	0	3
CCC(C(=O)OCC(=O)NC(=O)c1ccccc1OC)c1ccccc1 (stereo unspecified)	6	-1	-2	0	8
O=C(NCc1cccc(F)c1)C1CCCN(C(=O)N2CCOc3ccccc32)C1 (stereo unspecified)	-5	4	1	0	-2
COc1ccc(C(CCNCc2ccccc2)c2ccc(F)cc2)cc1 (stereo unspecified)	2	-4	4	2	29
CCCCNC(=O)c1ccc(N2CCC3(CC2)OCCO3)c([N+](=O)[O-])c1	1	-6	-50*	0	2
COc1ccc(-n2c(SCc3ccccc3F)nc3c([nH]c4ccccc43)c2=O)cc1	2	-1	-6	1	0
COc1ccccc1-c1noc(Cn2cc(S(=O)(=O)N3CCCC3)ccc2=O)n1	1	.	-1	0	10
CN(c1nnc(NC(=O)Nc2ccccc2C(F)(F)F)s1)C1CCCCC1	-2	-5	-7	-1	0
COC(=O)c1sccc1NC(=O)Nc1ccc(C(C)=O)cc1	-2	0	-33*	0	-1
NCC/C=C1/c2ccccc2CSc2ccccc21	0	-5	-5	2	21
O=C(CCc1ccccc1)Nc1cc2c(cc1Cl)OCCO2	5	-7	-30*	0	0
O=C(CSc1nc2ccccc2n1CC(=O)N1CCOCC1)N1CCCC1	2	0	-32*	-1	-1
C=C(C)C1CC=C(C)/C(=N/NC(=O)c2ccccc2[N+](=O)[O-])C1 (stereo unspecified)	36*	0	9	1	11
O=C1/C(=C/c2cccc(O)c2)SC(=S)N1CC1CCCO1 (stereo unspecified)	1	-14	-24	1	2

Assay outcomes as filed in PubChem.
